# Assay results as given in the supplement of paper PMC9446081.
# ± gives the standard deviation of the averaged measurements.
# Assays:
# Test in all cases: relative enzymatic activity vs untreated control (fraction); higher = less inhibition
# Conditions in all cases: 100 µM; incubation time: 2 h at 37 C
# DNA gyrase = system: DNA gyrase
# Protocol: (§1)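 In vitro enzymatic inhibition assays (ProFoldin kits) for 12 purified essential E. coli enzymes or complexes, each treated with 218 active antibacterial compounds at 100 µM for 2 h at 37°C. Read-outs were fluorescence or absorbance (phosphate detection, dye binding), converted to activity via standard curves and expressed relative to untreated DMSO controls.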
# DNA helicase = DNA helicase (UniProt P0ACB1)
# Chain of DNA helicase (P0ACB1 whole entry): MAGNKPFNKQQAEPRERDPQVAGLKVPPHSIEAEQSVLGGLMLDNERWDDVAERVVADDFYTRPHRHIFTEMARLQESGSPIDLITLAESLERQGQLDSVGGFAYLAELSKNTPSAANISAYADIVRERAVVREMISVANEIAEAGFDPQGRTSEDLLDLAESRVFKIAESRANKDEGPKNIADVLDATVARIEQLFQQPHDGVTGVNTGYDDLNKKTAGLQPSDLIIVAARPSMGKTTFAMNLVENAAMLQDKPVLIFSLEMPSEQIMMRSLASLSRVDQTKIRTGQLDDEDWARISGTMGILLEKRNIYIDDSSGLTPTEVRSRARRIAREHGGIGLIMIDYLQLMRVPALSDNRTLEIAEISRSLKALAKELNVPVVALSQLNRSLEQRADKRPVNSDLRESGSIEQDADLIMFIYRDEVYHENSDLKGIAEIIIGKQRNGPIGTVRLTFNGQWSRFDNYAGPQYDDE
# Protocol: as §1
# DNA ligase = DNA ligase (UniProt B1XA82)
# Chain of DNA ligase (B1XA82 whole entry): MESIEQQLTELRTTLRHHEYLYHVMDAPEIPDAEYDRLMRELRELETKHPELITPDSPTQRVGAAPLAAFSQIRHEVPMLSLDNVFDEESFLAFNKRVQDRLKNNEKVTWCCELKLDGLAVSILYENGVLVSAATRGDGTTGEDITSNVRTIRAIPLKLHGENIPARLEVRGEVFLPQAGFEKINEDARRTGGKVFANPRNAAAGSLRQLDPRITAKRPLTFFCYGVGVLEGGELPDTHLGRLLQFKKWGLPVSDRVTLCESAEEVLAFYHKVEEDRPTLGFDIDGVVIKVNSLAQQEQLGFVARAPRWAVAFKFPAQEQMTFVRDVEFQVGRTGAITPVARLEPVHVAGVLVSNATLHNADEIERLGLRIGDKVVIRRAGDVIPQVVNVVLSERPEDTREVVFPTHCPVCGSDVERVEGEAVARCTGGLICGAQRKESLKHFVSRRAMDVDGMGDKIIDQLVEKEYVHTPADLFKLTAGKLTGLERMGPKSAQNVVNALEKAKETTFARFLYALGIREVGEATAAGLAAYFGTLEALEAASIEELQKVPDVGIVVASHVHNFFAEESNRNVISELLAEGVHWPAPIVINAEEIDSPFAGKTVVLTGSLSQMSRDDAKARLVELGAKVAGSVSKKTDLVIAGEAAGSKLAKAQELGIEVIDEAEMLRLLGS
# Protocol: as §1
# DNA polymerase = DNA polymerase (UniProt P10443)
# Chain of DNA polymerase (P10443 whole entry): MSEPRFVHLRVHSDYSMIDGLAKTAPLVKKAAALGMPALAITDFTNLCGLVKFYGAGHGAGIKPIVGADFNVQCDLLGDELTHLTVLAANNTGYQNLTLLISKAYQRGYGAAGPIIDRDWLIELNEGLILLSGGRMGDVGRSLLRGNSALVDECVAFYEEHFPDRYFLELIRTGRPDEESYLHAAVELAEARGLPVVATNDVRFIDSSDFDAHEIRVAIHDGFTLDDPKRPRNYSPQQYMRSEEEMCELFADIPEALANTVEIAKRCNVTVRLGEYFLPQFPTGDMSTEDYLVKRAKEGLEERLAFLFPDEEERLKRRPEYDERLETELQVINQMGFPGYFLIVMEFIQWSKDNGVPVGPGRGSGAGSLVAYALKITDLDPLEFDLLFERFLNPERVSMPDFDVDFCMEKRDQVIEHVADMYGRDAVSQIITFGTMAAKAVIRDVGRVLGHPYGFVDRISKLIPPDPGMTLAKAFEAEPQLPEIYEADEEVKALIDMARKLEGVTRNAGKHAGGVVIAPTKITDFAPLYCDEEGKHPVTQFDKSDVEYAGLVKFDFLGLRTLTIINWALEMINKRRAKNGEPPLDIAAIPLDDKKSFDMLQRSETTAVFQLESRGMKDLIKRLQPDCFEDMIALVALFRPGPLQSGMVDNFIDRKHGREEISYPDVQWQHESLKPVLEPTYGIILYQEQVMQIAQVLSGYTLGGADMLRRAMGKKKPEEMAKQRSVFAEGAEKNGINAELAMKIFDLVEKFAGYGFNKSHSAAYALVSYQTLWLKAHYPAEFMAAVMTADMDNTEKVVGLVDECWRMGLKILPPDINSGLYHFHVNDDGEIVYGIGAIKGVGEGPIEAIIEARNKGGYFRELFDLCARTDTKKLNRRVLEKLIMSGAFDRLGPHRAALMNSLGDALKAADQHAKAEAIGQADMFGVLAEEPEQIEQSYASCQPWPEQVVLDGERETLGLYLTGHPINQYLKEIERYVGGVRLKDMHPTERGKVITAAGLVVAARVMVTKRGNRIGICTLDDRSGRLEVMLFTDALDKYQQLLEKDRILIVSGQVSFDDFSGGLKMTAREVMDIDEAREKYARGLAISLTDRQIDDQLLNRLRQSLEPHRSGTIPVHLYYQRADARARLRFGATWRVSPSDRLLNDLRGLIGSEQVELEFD
# Protocol: as §1
# DNA primase = DNA primase (UniProt P0ABS7)
# Chain of DNA primase (P0ABS7 whole entry): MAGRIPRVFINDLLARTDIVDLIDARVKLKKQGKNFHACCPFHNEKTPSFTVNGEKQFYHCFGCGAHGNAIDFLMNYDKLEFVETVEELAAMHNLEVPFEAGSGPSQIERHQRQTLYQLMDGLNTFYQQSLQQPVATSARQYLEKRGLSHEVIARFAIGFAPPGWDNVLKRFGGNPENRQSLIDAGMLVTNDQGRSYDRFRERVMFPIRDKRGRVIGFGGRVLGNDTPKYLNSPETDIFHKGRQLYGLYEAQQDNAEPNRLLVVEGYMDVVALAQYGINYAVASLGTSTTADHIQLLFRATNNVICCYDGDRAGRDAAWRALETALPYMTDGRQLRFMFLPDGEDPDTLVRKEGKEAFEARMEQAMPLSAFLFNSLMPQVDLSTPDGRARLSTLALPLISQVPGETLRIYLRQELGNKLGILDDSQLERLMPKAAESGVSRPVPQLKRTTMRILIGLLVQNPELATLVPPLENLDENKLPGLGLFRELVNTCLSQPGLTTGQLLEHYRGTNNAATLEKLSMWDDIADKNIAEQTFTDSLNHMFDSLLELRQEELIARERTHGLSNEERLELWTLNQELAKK
# Protocol: as §1
# GlmU = GlmU (UniProt A7ZTU1)
# Chain of GlmU (A7ZTU1 whole entry, looked up): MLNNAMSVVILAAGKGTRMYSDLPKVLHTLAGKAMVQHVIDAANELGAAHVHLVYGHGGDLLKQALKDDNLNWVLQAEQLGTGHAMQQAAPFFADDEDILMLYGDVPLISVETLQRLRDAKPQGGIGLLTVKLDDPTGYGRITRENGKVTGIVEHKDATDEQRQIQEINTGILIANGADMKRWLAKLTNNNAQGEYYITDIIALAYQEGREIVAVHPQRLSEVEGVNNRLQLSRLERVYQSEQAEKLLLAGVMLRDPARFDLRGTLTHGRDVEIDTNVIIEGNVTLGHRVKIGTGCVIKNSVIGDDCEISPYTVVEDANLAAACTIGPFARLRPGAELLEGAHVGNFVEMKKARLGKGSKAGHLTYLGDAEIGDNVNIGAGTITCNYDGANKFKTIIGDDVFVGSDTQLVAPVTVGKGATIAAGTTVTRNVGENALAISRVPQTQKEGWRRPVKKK
# Protocol: as §1
# Guanlyate kinase = Guanlyate kinase (UniProt Q0TBG1)
# Chain of Guanlyate kinase (Q0TBG1 whole entry): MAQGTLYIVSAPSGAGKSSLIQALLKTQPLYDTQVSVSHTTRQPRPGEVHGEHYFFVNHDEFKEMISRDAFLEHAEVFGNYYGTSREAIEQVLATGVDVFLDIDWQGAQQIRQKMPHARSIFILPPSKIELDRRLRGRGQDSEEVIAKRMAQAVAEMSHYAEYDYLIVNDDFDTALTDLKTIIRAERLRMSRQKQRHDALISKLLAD
# Protocol: as §1
# MurA = MurA (UniProt Q3YX52)
# Chain of MurA (Q3YX52 whole entry): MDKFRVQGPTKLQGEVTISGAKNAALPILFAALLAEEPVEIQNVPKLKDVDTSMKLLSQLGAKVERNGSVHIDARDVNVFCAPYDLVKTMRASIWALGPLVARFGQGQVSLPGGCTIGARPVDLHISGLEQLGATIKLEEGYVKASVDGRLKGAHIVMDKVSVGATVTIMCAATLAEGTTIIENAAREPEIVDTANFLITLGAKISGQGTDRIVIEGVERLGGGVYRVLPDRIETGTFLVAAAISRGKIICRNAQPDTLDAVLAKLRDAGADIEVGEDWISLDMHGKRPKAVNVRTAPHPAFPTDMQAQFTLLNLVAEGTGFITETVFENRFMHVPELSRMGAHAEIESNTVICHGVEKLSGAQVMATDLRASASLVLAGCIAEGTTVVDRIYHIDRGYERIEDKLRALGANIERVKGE
# Protocol: as §1
# MurD = biological target: T1, MurD (UniProt P14900)
# T1 sequence (whole entry): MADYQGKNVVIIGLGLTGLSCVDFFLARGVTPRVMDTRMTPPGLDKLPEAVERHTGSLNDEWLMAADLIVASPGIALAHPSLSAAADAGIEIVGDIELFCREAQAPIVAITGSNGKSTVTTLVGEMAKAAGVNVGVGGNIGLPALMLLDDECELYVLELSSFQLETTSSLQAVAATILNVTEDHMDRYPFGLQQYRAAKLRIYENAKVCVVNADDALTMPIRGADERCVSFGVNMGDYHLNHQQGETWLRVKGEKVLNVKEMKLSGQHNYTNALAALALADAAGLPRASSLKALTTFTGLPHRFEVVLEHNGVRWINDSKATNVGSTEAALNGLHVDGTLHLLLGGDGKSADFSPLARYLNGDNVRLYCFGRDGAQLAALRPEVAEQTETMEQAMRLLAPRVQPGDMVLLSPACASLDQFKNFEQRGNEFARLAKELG
# Protocol: as §1
# MurF = biological target: T2, MurF (UniProt P11880)
# T2 sequence (whole entry): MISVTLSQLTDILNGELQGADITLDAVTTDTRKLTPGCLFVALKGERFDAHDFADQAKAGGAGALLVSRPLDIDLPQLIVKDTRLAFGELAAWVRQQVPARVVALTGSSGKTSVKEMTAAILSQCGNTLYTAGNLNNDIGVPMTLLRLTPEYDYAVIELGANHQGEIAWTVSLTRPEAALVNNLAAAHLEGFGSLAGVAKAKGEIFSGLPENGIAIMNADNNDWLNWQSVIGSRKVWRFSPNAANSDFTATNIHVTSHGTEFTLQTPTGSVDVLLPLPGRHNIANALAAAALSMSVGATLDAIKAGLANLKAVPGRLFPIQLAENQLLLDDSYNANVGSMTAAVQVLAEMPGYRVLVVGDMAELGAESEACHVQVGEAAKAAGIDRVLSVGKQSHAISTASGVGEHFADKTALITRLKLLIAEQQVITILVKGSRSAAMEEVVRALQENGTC
# Protocol: as §1
# RNA polymerase = system: RNA polymerase
# Protocol: as §1
SMILES,relative enzymatic activity (DNA gyrase),relative enzymatic activity (DNA helicase),relative enzymatic activity (DNA ligase),relative enzymatic activity (DNA polymerase),relative enzymatic activity (DNA primase),relative enzymatic activity (GlmU),relative enzymatic activity (Guanlyate kinase),relative enzymatic activity (MurA),relative enzymatic activity (MurD),relative enzymatic activity (MurF),relative enzymatic activity (RNA polymerase)
CC1COc2c(N3CCN(C)CC3)c(F)cc3c(=O)c(C(=O)O)cn1c23 (centres undefined),0.0425 ± 0.06,0.698 ± 0.077,1.39 ± 0.046,1.3 ± 0.35,0.722 ± 0.2,1.1 ± 0.2,0.937 ± 0.12,0.757 ± 0.05,0.584 ± 0.4,0.976 ± 0.2,1.16 ± 0.38
CO/N=C(\C(=O)N[C@@H]1C(=O)N2C(C(=O)O)=C(C)CS[C@H]12)c1csc(N)n1,0.614 ± 0.47,0.628 ± 0.2,0.904 ± 0.086,0.906 ± 0.062,0.822 ± 0.035,1.018 ± 0.0077,0.836 ± 0.015,0.479 ± 0.18,0.613 ± 0.43,0.979 ± 0.21,0.826 ± 0.098
CC1CN(c2c(F)c(N)c3c(=O)c(C(=O)O)cn(C4CC4)c3c2F)CC(C)N1 (centres undefined),0.00841 ± 0.012,0.442 ± 0.043,1.49 ± 0.054,1.23 ± 0.24,0.715 ± 0.21,0.913 ± 0.04,0.883 ± 0.029,0.603 ± 0.083,0.597 ± 0.4,0.543 ± 0.76,0.92 ± 0.0099
CCC=C(C(=O)NC1C(=O)N2C(C(=O)OCOC(=O)C(C)(C)C)=C(COC(N)=O)CSC12)c1csc(N)n1.Cl (centres undefined),0.924 ± 0.071,0.354 ± 0.016,0.883 ± 0.11,1.17 ± 0.27,0.907 ± 0.088,0.939 ± 0.024,1.02 ± 0.098,0.293 ± 0.18,0.576 ± 0.37,0.941 ± 0.21,0.977 ± 0.094
Nc1c2ccccc2nc2ccccc12,0.766 ± 0.37,0.595 ± 0.097,0.519 ± 0.092,1.01 ± 0.28,0.573 ± 0.14,0.933 ± 0.059,0.3108 ± 0.001,0.74 ± 0.14,0.589 ± 0.38,0.94 ± 0.25,0.505 ± 0.016
Cc1nnc(SCC2=C(C(=O)O)N3C(=O)[C@@H](NC(=O)Cn4cnnn4)[C@H]3SC2)s1,0.719 ± 0.43,0.348 ± 0.37,0.987 ± 0.14,1.17 ± 0.26,0.792 ± 0.035,0.995 ± 0.059,0.9645 ± 0.0053,0.137 ± 0.029,0.604 ± 0.41,0.96 ± 0.22,0.862 ± 0.057
COC(=O)N/N=C/c1ccc([N+](=O)[O-])o1,0.742 ± 0.39,0.508 ± 0.072,0.9684 ± 0.0075,0.516 ± 0.72,0.841 ± 0.017,1.02 ± 0.019,0.942 ± 0.11,0.255 ± 0.17,0.636 ± 0.45,0.961 ± 0.21,0.918 ± 0.14
COc1cc(Cc2cnc(N)nc2N)cc(OC)c1OC,0.772 ± 0.45,0.617 ± 0.18,1.12 ± 0.24,1.36 ± 0.46,0.685 ± 0.15,1.009 ± 0.0036,1.01 ± 0.05,0.706 ± 0.023,0.589 ± 0.4,0.569 ± 0.81,0.887 ± 0.074
CON=C(C(=O)NC1C(=O)N2C(C(=O)[O-])=C(COC(C)=O)CSC12)c1csc(N)n1.[Na+] (centres undefined),0.696 ± 0.52,0.4103 ± 0.0017,0.569 ± 0.58,1.11 ± 0.28,0.68 ± 0.16,0.914 ± 0.13,1.04 ± 0.053,0.0697 ± 0.016,0.575 ± 0.37,0.939 ± 0.19,0.608 ± 0.48
